Rv3671c inh – inhibits the M. tuberculosis serine protease Rv3671c. P9WHR9. inhibition, % at 5.96 µM. AID 2606. actives 0.048% (n = 320,000); in the data active = inhibition above about 38%;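 note: extracellular domain of Rv3671c used as enzyme; 0% = enzyme with DMSO and 100% = no enzyme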
Mtb FBA inh – inhibits M. tuberculosis FBA enzyme; actives 2.3% (n = 360,000); purified M. tuberculosis FBA, fluorescence read-out; P9WQA3; inhibition, % at 1 µM; in the data active = inhibition above about 27%;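 note: 0% = vehicle and 100% = reference inhibitor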
UGM FP inh – inhibitors of M. tuberculosis UDP-galactopyranose mutase. P9WIQ1. purified UGM, fluorescence polarization probe displacement. inhibition, % at 10 µM. actives 0.06% (n = 320,000). AID 504406; in the data active = inhibition above about 10%, passing the limit was not always enough
Target sequence (P9WIQ1 whole entry, looked up): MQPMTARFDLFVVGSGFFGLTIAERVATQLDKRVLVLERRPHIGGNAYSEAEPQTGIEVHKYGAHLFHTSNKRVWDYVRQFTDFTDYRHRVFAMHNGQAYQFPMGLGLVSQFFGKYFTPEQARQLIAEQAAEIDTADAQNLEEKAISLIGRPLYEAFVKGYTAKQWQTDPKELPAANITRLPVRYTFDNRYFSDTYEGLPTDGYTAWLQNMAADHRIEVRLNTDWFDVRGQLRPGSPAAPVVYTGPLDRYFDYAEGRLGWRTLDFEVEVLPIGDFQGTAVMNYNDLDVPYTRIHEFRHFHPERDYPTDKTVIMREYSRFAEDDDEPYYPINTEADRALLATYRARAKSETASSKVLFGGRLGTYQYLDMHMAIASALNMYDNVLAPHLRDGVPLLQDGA
GDH-TPI counter-1 – inhibits GDH-TPI coupling enzymes, artifact for Mtb FBA screen | GDH-TPI coupled enzyme counterscreen, NADH absorbance | inhibition, % at 4.8 µM | actives 1.2% (n = 360,000); in the data active = inhibition above about 30%;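 note: 0% = DMSO wells and 100% = wells lacking the enzyme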
RecA splice inh – blocks M. tuberculosis RecA intein splicing; cell-free RecA intein splicing, fluorescence; inhibition, % (concentration not given with the values); P9WHJ3; AID 2221; actives 0.75% (n = 290,000); in the data active = inhibition above about 30%;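 note: 0% = vehicle wells and 100% = reference inhibitor control wells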
Mtb betalactam – beta-lactam sensitization of Mtb H37Rv | M. tuberculosis H37Rv growth with meropenem, percent inhibition | inhibition, % at 25 µM | actives 0.27% (n = 330,000);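 note: growth measured after seven days incubation then overnight dye step; 0% = bacteria only wells and 100% = bacteria with antibiotic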
Mtb FBA confirm – Mtb FBA inhibition, confirmed; shares compounds with Mtb FBA inh; purified M. tuberculosis FBA, fluorescence read-out; inhibition, % at 1 µM; actives 78% (n = 5,600); AID 651616; in the data active = inhibition above about 27%;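 note: 0% = vehicle wells and 100% = reference inhibitor wells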
GDH-TPI counter-2 – GDH-TPI inhibition counter-screen for FBA inhibitors; shares compounds with Mtb FBA inh; GDH-TPI coupled enzyme counterscreen, fluorescence; inhibition, % at 1 µM; actives 81% (n = 5,600); AID 652141; in the data active = inhibition above about 10%
GDH-TPI dose – inhibits GDH-TPI coupling enzymes in dose response; shares compounds with Mtb FBA inh; GDH-TPI coupled enzyme assay, fluorescence, artifact counterscreen; IC50, µM; actives 79% (n = 170); AID 652145
* = called active by the depositor; i = inactive; ? = inconclusive; . = not tested or not shown; + = active, no number. Hits are enriched below; roughly 4% of the tested compounds scored in any of these assays. Unless noted, the rule behind the calls is not given here.

SMILES	Rv3671c inh	Mtb FBA inh	UGM FP inh	GDH-TPI counter-1	RecA splice inh	Mtb betalactam	Mtb FBA confirm	GDH-TPI counter-2	others
COc1ccc(/C=C2\SC(=S)N(CCC(=O)N3CCCCC3CCO)C2=O)cc1 (configuration not stated)	-13	-4	3	2	0	27	.	.
COCCC1CCCCN1C(=O)c1cc(COc2ccc(-n3cncn3)cc2)on1 (configuration not stated)	-5	1	-3	0	1	-2	.	.
COc1cc(CC(=O)Nc2cccc(C(F)(F)F)c2)cc(OC)c1OC	-14	0	4	8	5	-3	.	.
Cc1ccn2c(c1)nc(=O)c1cc(S(=O)(=O)N3CCCCC3)ccc12	-1	54*	1	15	-3	-1	45*	39*
CCC(=O)Oc1ccc2c(C)cc(=O)oc2c1C	2	39*	-1	4	-23	17	94*	95*
CC(c1ccccc1)N1CCn2c(nc3cc(NS(C)(=O)=O)ccc32)C1 (configuration not stated)	3	6	2	-1	2	-7	.	.
O=c1nc2ccccn2c2ccc(S(=O)(=O)N3CCCCC3)cc12	-1	99*	4	11	0	0	111*	85*
O=[N+]([O-])c1cc(Cl)cc2c1nc(NCCO)c1ccccc12	-7	0	0	15	0	6	.	.
O=C(Nc1ccc2c(c1)OCO2)c1cc(C2CCCCN2S(=O)(=O)c2ccccc2)on1 (configuration not stated)	.	5	.	11	.	.	.	.
COC(=O)c1ccc2c(=O)sc(N3CCC(C(N)=O)CC3)nc2c1	8	40*	0	-2	-41	-2	72*	61*
CC1(Oc2ccc3ccccc3c2)CCN(Cc2ccc(OC(F)(F)F)cc2)C1 (configuration not stated)	.	3	.	11	.	.	.	.
O=C(Cn1c2ccc(F)cc2c2nc3n(c(=O)c21)CCS3)NCC1CCCO1 (configuration not stated)	-19	30*	0	9	0	-10	62*	55*
Cc1oc2c(CN3CCCC3)c(O)ccc2c(=O)c1-c1ccc(Br)cc1	-3	89*	-1	7	-2	6	+	+
O=C(NCc1ccc(F)cc1)c1ccc(CS(=O)(=O)Cc2ccccc2F)o1	-10	55*	-2	2	-1	0	95*	83*
N#Cc1nn(-c2ccccc2)nc1N1CCCCC1	1	38*	0	12	10	32	129*	106*
COc1ccc(-c2nc3ccccc3nc2-c2ccc(OC)c(OC)c2)cc1OC	-5	-4	0	-8	0	0	.	.
COc1ccc(Cn2c(/C=C/c3ccccc3)nc3ccccc32)cc1	-8	48*	0	15	10	19	169*	138*
COc1cccc(COC(=O)c2nn(-c3ccccc3)nc2N)c1	-4	-2	5	4	3	2	.	.
C=CCN(CC=C)C(=S)NC(=O)/C=C/c1ccccc1	-1	2	2	4	6	0	.	.
O=C(CNC(=O)c1ccco1)NNC(=O)c1cccc(Cl)c1	-6	5	3	-8	.	-5	.	.
NC(=NCc1ccccc1)NN=Cc1ccnc2ccccc12	.	-1	.	.	.	.	.	.
Cc1ccc(S(=O)(=O)Oc2ccc(C3C4=C(CCCC4=O)N(CCC(=O)O)C4=C3C(=O)CCC4)cc2Cl)cc1	-8	110*	-1	-1	i	0	-2	-7
Cc1nc2c(-c3ccc(Cl)cc3)c(C)[nH]n2c(=O)c1Cc1ccccc1	-4	39*	3	-2	-5	99	2	3
CCOC(=O)C1=C[C@@H](c2ccccc2)N(S(=O)(=O)c2ccc(C)cc2)[C@H]1c1cccc(Cl)c1	.	1	.	.	.	.	.	.
CC(C)(C)Cc1c(-c2cccc(Br)c2)nc2ccc(Cl)cn12	.	2	.	.	.	.	.	.
SMILES	Rv3671c inh	Mtb FBA inh	UGM FP inh	GDH-TPI counter-1	RecA splice inh	Mtb betalactam	Mtb FBA confirm	GDH-TPI counter-2	others
CCCCc1nnc(NC(=O)CSCc2cc(=O)n3cc(C)sc3n2)s1	-18	2	4	17	-2	-8	.	.
CC1(C(=O)Nc2ccccc2)Cc2c(-c3ccc4c(c3)OCO4)ccnc2O1 (configuration not stated)	.	48*	.	4	.	.	24	10	GDH-TPI dose=4.5*
COc1cc(OC)c(C2=NOC(C(=O)Nc3ccc4c(c3)OCO4)C2)cc1Cl (configuration not stated)	3	57*	1	1	5	3	53*	42*
CC(=O)c1cn(CC(=O)Nc2ccccc2F)c2ccccc12	-3	1	0	-1	.	-12	.	.
CC(=O)Nc1ccc2nc(-c3ccncc3)[nH]c2c1	4	32*	-1	12	0	-9	+	+
CCc1cc(=O)oc2cc(C)cc(OCC(=O)NCc3ccncc3)c12	3	49*	0	7	1	-2	161*	137*
Cc1ccc(-c2nnc(-c3ccc(NC(=O)c4ccco4)cc3)o2)cc1	-15	2	-2	27	3	1	.	.
CN(C(=O)c1cccc(NC(=O)Cc2ccc(NC(=O)C3CCN(C(=O)C4CCCCC4)CC3)cc2)c1)C1CCCC1	.	-2	.	9	.	.	.	.
Cc1noc(NS(=O)(=O)c2ccc(N/C=C\C(=O)c3ccncc3)cc2)c1C	-2	-2	4	20	1	1	.	.
Cc1cc2c(SCc3ccccc3Cl)nc(N)nc2nc1C	.	86*	.	6	.	.	19	1	GDH-TPI dose=1.3*
Cc1cc(OCC(=O)NCc2cccnc2)c2c(C)c(C)c(=O)oc2c1	0	30*	-2	3	-1	8	140*	122*
c1cc2c(cc1N1CCCCC1)CNCc1cnnn1-2	.	-3	.	.	.	.	.	.
COCCCn1c(C(=O)NCCC2=CCCCC2)cc2c(=O)n3cccc(C)c3nc21	3	6	1	0	-3	10	.	.
O=c1[nH]c2cc3c(cc2cc1CN(Cc1cccnc1)Cc1nnnn1Cc1ccco1)OCCO3	-12	34*	2	18	2	18	-2	0
CC(C)COc1ccc(-c2nnc(-c3ccco3)o2)cc1	-4	43*	0	2	6	79	54*	43*
COc1cccc(C(=O)N2CCC(n3nccc3NC(=O)C(OC)c3ccccc3)CC2)c1 (configuration not stated)	-3	0	3	2	4	?	.	.
O=C(NCc1cnc2ccccn12)C1CCC(=O)N(Cc2ccccc2F)C1 (configuration not stated)	.	21	1	-4	0	3	.	.
COc1cccc(-c2c(-c3cc(OC)cc(OC)c3)n(C)c3ccc(-c4ccc5cc[nH]c5c4)cc23)c1	3	34*	-1	33*	.	-6	58*	43*
COc1ccc(OC)c(/C=C2\SC(N3CCCCC3)=NC2=O)c1	0	1	-1	18	-2	-11	.	.
